According to PubChem BioAssay (NCATS):
Records with an inconclusive call do not appear. A number with no mark means an inactive call. Calls of active or inactive are those of the source. The call rests on the fitted dose curve; in most records, active means well fitted curve in the direction sought with a large enough effect; inconclusive means small, poorly fitted or top-dose-only effect, or another doubt; inactive means no such curve, though single readings can be large; an effect the other way counts as inactive or inconclusive.

Assay: qHTS for Inhibitors of Plasmodium falciparum (GB4) proliferation (AID 504315); further: nearly all actives have a fitted effect of over 50% in size;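 on activity change, negative = inhibition: 0% = DMSO vehicle and -100% = 0.29 µM artemisinin control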
Details: P. falciparum GB4 in erythrocytes, SYBR Green DNA, 72 h; series mostly up to 6.7 µM; activity change, negative = inhibition: at the top concentration
Method in brief: (§1)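 Parasite growth measured as SYBR Green DNA fluorescence (ex 485, em 535 nm) after overnight lysis following 72 h culture at 37 °C, 0.3% parasitemia, 2.5% hematocrit. Values normalized against DMSO and 0.29 uM artemisinin controls, with plate-stack correction.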
Potency means the concentration at half of the fitted maximal effect.

| Compound | activity change, negative = inhibition | Potency |
| --- | --- | --- |
| C[C@@H]1C[C@](C)(C(=O)c2ccco2)C=C1c1ccco1 | -2.4% |  |
| C=CCN1c2ccccc2[C@]23C[C@@H](C(=O)OC)N(C(=O)Nc4ccccc4F)C2=NC(C(=O)OC)=C(C(=O)OC)[C@H]13 | 4.4% |  |
| CC(C)(C)Nc1oc(-c2ccccc2)nc1-c1ccccc1 | -11.7% |  |
| O=S(=O)(CCc1ccccc1)c1nnnn1C1CCCCC1 | -9.58% |  |
| CCCCC1=CC2=C(c3ccco3)C(=O)C(C)(OC(=O)c3ccc(OC)cc3)C(=O)C2=CN1c1ccc(OC)cc1 (centres undefined) |  | inactive |
| COc1ccc2c3c(c(=O)oc2c1)[C@H]1O[C@](c2ccsc2)(Cc2ccccc21)O3 |  | 1.69 µM (active) |
| C=CC1=C2C=C(C3CC3)N(c3ccc(OC)cc3)C=C2C(=O)C(C)(OC(=O)c2ccco2)C1=O (centres undefined) |  | inactive |
| COc1cccc([C@H]2Oc3ccc(OC)cc3C(=NO[C@H](C)c3cn([C@H](CO)Cc4ccccc4)nn3)[C@H]2O)c1 | -1.44% |  |
| CC(=O)C1=C(C)N(Cc2ccccc2)C(=O)NC1c1ccc(Br)cc1 (centres undefined) |  | inactive |
| COc1ccc([C@]23Cc4ccccc4[C@H](O2)c2c(c4ccc(OC)cc4oc2=O)O3)cc1 |  | 1.9 µM (active) |
| CC1(OC(=O)C2CCCC2)C(=O)C=C2C=C(c3ccsc3)N(Cc3ccccc3)C=C2C1=O (centres undefined) |  | inactive |
| COC(=O)C1=C(C(=O)OC)[C@@H]2N(C)c3ccccc3[C@@]23C[C@@H](C(=O)OC)N(C(=O)c2ccco2)C3=N1 |  | inactive |
| O=C(c1ccccc1)[C@@H]1O[C@@H]1c1ccccc1 | -5.99% |  |
| COCOc1ccc(Br)cc1C(=O)[C@@H]1O[C@@H]1c1cccc(OC)c1 | -13.2% |  |
| CCOC(=O)OC[C@H]1O[C@H](C#Cc2ccc(C(C)(C)C)cc2)C=C[C@H]1OC(=O)OCC |  | 1.69 µM (active) |
| COC(=O)CCCC1=CC2=C(c3ccccc3)C(=O)C(C)(OC(=O)C3CCCC3)C(=O)C2=CN1c1ccc(OC)cc1 (centres undefined) |  | inactive |
| C[C@@H]1CC[C@H]2C(=O)O[C@H](COc3ccc(C(C)(C)C)cc3)CN2[C@@H]1c1ccc(Br)cc1 | 8.61% |  |
| CCN1C(=S)NC(c2ccccc2)C(C(=O)OC)=C1C (centres undefined) | 10.8% |  |
| C=C(CO[C@@H]1C=C[C@@H](c2ccccc2)O[C@@H]1COC)c1ccccc1 |  | 1.51 µM (active) |
| CCCNC(=O)OC[C@H]1O[C@H](CCON=C(C)CCC(=O)OC[C@H]2O[C@H](C#Cc3ccccc3)C=C[C@H]2Oc2ccc(C)cc2)C=C[C@H]1Oc1ccc(OC)cc1 | 0.355% |  |

| Compound | activity change, negative = inhibition | Potency |
| --- | --- | --- |
| CCc1cc2c(nc1CC)CCN(CCC(C)=NO[C@@H](C)CN1CCCc3nc(C)c(C)cc31)C2 | -16.1% |  |
| COC(=O)N[C@@H](c1cccc(F)c1)[C@]1(C(=O)OC)CCCC1=O | -0.691% |  |
| CCCC[C@]12Cc3cc(OC)c(OC)cc3[C@H](O1)C1=C(CC3(CCCCC3)OC1=O)O2 | -6.39% |  |
| COC(=O)[C@@H]1CC[C@H](C)[C@@H](c2ccc(C)cc2)N1C(=O)c1ccc(C=NO[C@@H](C)c2cn([C@H](CO)Cc3ccccc3)nn2)cc1 | -8.63% |  |
| COC(=O)[C@@H]1CC[C@H](C)[C@@H](c2ccc(C)cc2)N1C(=O)c1ccc(C=NOC[C@@H](O)COCc2ccco2)cc1 | -7.67% |  |
| Cc1ccccc1Nc1oc(-c2ccccc2)nc1-c1ccccc1 |  | 1.9 µM (active) |
| CC(C)=CCN1C(=O)[C@]2(O[C@H](C)CC3=CCCC32)c2c(Br)cccc21 (some centres undefined) | -3.06% |  |
| COc1ccc([C@]23Cc4cc(OC)c(OC)cc4[C@H](O2)C2=C(CC(C)(C)CC2=O)O3)cc1 | -3.07% |  |
| CC=Cc1cc2ccccc2c2c(C(=O)OC)c(C(=O)OC)c(C(=O)OC(C)(C)C)n12 | -9.91% |  |
| N#CCCCSc1nnnn1-c1cc(C(F)(F)F)cc(C(F)(F)F)c1 | -12.2% |  |
| C=CCOC(=O)C(C(C)=O)[C@@H](NC(=O)OC)c1ccc2ccccc2c1 (some centres undefined) | -13.3% |  |
| C=CCNC(=O)N1CCc2nc(CCCC)c3c(c2C1)CO[C@@H](C)C3 |  | inactive |
| COc1ccc(-c2nc(-c3ccccc3)c(NC(C)C)o2)cc1 |  | 1.51 µM (active) |
| COC(=O)CC=C1c2ccccc2OC[C@@H](OC)[C@H]1C | 7.02% |  |
| CC(C)=CCN1C(=O)C2(CC(C)=C[C@@H](C)O2)c2c(Br)cccc21 (some centres undefined) | -1.03% |  |
| COC(=O)C1=C(C(=O)OC)[C@@H]2N(C)c3ccc(OC)cc3[C@@]23C[C@@H](C(=O)OC)N(C(=O)NC(C)(C)C)C3=N1 |  | 1.9 µM (active) |
| C=CCN=C1NC(CCc2ccccc2)C(C(=O)OC)=C(C)N1CC (centres undefined) | -16.4% |  |
| C[C@@H]1C=CCC(=O)N[C@@H](c2ccccc2)[C@H](C)C=CCC(=O)N[C@@H]1c1ccccc1 | -13.3% |  |
| COC(=O)N[C@@H](C=Cc1ccccc1)C(C(=O)OC)=C(C)NCc1ccccc1 |  | 1.69 µM (active) |

Assay: qHTS for Inhibitors of Plasmodium falciparum (7G8) proliferation (AID 504316); further: nearly all actives have a fitted effect of over 65% in size;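 on activity change, negative = inhibition: 0% = DMSO vehicle and -100% = 0.29 µM artemisinin full kill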
Details: P. falciparum 7G8 in erythrocytes, SYBR Green DNA, 72 h; series mostly up to 6.7 µM; activity change, negative = inhibition: at the top concentration
Method in brief: as §1

| Compound | activity change, negative = inhibition | Potency |
| --- | --- | --- |
| C[C@@H]1C[C@](C)(C(=O)c2ccco2)C=C1c1ccco1 | -1.28% |  |
| C=CCN1c2ccccc2[C@]23C[C@@H](C(=O)OC)N(C(=O)Nc4ccccc4F)C2=NC(C(=O)OC)=C(C(=O)OC)[C@H]13 | -1.27% |  |
| CC(C)(C)Nc1oc(-c2ccccc2)nc1-c1ccccc1 | -6.49% |  |
| CCCCC1=CC2=C(c3ccco3)C(=O)C(C)(OC(=O)c3ccc(OC)cc3)C(=O)C2=CN1c1ccc(OC)cc1 (centres undefined) | 0.697% |  |
| CC(=O)C1=C(C)N(Cc2ccccc2)C(=O)NC1c1ccc(Br)cc1 (centres undefined) |  | inactive |
| COc1ccc([C@]23Cc4ccccc4[C@H](O2)c2c(c4ccc(OC)cc4oc2=O)O3)cc1 |  | 1.69 µM (active) |
| CC1(OC(=O)C2CCCC2)C(=O)C=C2C=C(c3ccsc3)N(Cc3ccccc3)C=C2C1=O (centres undefined) | -3.14% |  |
| COC(=O)C1=C(C(=O)OC)[C@@H]2N(C)c3ccccc3[C@@]23C[C@@H](C(=O)OC)N(C(=O)c2ccco2)C3=N1 |  | inactive |
| O=C(c1ccccc1)[C@@H]1O[C@@H]1c1ccccc1 | -1.73% |  |
| CCOC(=O)OC[C@H]1O[C@H](C#Cc2ccc(C(C)(C)C)cc2)C=C[C@H]1OC(=O)OCC |  | 2.13 µM (active) |
| COC(=O)CCCC1=CC2=C(c3ccccc3)C(=O)C(C)(OC(=O)C3CCCC3)C(=O)C2=CN1c1ccc(OC)cc1 (centres undefined) | -12.4% |  |
| C[C@@H]1CC[C@H]2C(=O)O[C@H](COc3ccc(C(C)(C)C)cc3)CN2[C@@H]1c1ccc(Br)cc1 | -6.27% |  |
| CCN1C(=S)NC(c2ccccc2)C(C(=O)OC)=C1C (centres undefined) | 2.66% |  |
| CCCNC(=O)OC[C@H]1O[C@H](CCON=C(C)CCC(=O)OC[C@H]2O[C@H](C#Cc3ccccc3)C=C[C@H]2Oc2ccc(C)cc2)C=C[C@H]1Oc1ccc(OC)cc1 | -13.8% |  |
| COC(=O)N[C@@H](c1cccc(F)c1)[C@]1(C(=O)OC)CCCC1=O | -1.45% |  |
| CCCC[C@]12Cc3cc(OC)c(OC)cc3[C@H](O1)C1=C(CC3(CCCCC3)OC1=O)O2 | -12.7% |  |
| Cc1ccccc1Nc1oc(-c2ccccc2)nc1-c1ccccc1 |  | 1.69 µM (active) |
| CC(C)=CCN1C(=O)[C@]2(O[C@H](C)CC3=CCCC32)c2c(Br)cccc21 (some centres undefined) | -16.4% |  |
| N#CCCCSc1nnnn1-c1cc(C(F)(F)F)cc(C(F)(F)F)c1 | -26.7% |  |
| C=CCOC(=O)C(C(C)=O)[C@@H](NC(=O)OC)c1ccc2ccccc2c1 (some centres undefined) | 2.54% |  |
| C=CCNC(=O)N1CCc2nc(CCCC)c3c(c2C1)CO[C@@H](C)C3 |  | inactive |
| COc1ccc(-c2nc(-c3ccccc3)c(NC(C)C)o2)cc1 |  | 1.51 µM (active) |
| COC(=O)CC=C1c2ccccc2OC[C@@H](OC)[C@H]1C | 8.51% |  |
| CC(C)=CCN1C(=O)C2(CC(C)=C[C@@H](C)O2)c2c(Br)cccc21 (some centres undefined) | -7.11% |  |
| C=CCN=C1NC(CCc2ccccc2)C(C(=O)OC)=C(C)N1CC (centres undefined) | -18% |  |
